# LGR2 inh: blocks bursicon-induced cAMP signaling via Drosophila LGR2; HEK293 LGR2, CRE-luciferase, bursicon-stimulated, 4 h; inhibition, % at 9.99 µM; actives 0.35% (n = 380,000);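 active = drop in luminescence signal, shown as inhibition above about 50% in the replicate tests, limit read from the data, passing the limit was not always enough; inconclusive = probably only some replicates passing the limit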;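 note: agonist challenge used bursicon conditioned medium at about half maximal strength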
# TROY NFkB inh: inhibitors of TROY-dependent NF-kB signaling | actives 0.98% (n = 360,000) | Q293 LMP1-TROYcd NF-kB luciferase reporter, 4 h | AID 1347056 | inhibition, % at 10 µM;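 active = compounds whose plate-normalised and pattern-corrected inhibition of the luciferase reporter signal at the single screening dose is 50% or more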
# EWS-Fli block: inhibitors of EWS/Fli oncoprotein transcriptional activity; actives 0.67% (n = 350,000); A673 NR0B1-luciferase reporter, viability-normalised; inhibition, % at 12.6 µM;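 active = mean inhibition of at least 50% after viability correction, with every replicate also passing that limit; inconclusive = mean reaches 50% but only one of two replicates passes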;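 note: firefly luciferase signal divided by Alamar Blue viability fluorescence both relative to DMSO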
# PAX8 inh HTS: inhibitors of PAX8 transcriptional activity in RMG-I cells; RMG-I TPO-luciferase reporter, SteadyGlo, 24 h; inhibition, % at 12.6 µM; actives 1.2% (n = 360,000);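 active = mean replicate inhibition at least 60% with every replicate also reaching 60%; inconclusive = only one of the two criteria is met; inactive = mean below 60% and not all replicates reaching 60%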;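 note: luciferase light reporting Pax8 driven TPO promoter activity; plate controls were median of neutral control wells for no effect and mitoxantrone controls for full effect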
# TWEAK-Fn14 inh: inhibitors of TWEAK-Fn14 interaction signaling; actives 2% (n = 360,000); TWEAK-stimulated Fn14 reporter cells, luciferase luminescence, 8 h; AID 1159606; inhibition, % at 10 µM; in the data active = inhibition above about 50%
# LMP1 NFkB inh: Epstein-Barr LMP1 NF-kappaB reporter inhibition; actives 0.69% (n = 350,000); inhibition, % at 12.5 µM; LMP1-induced NF-kappaB luciferase reporter cells, luminescence; in the data active = inhibition above about 41%; inconclusive = no clear call, values can overlap the other calls;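 note: 0% = neutral control wells and 100% = reference inhibitor control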
# Starred values were filed as active, the others as inactive; ? = inconclusive; · = not tested or not shown; ! = a repeat was not active. Most compounds without a hit are left out; they make up all but 3.1% or so of the library.
SMILES,LGR2 inh,TROY NFkB inh,EWS-Fli block,PAX8 inh HTS,TWEAK-Fn14 inh,LMP1 NFkB inh
OC1C(O)C(O)C(O)C(O)C1O (stereo not drawn),0,1,4,-4,-9,91*!
O=[N+]([O-])c1cc(S(=O)(=O)Oc2ccccc2)ccc1Cl,68*,5,22,10,38,-1
N#C[C@H]1[C@@H](c2ccc(C3=CCCC3)cc2)[C@@H](CO)N1C(=O)c1ccccn1,12,·,-8,-2,·,·
CN(C)c1ccc(/C=N\NC(=O)c2csnn2)cc1,·,19,·,·,71*,-3
O=C(NCc1cccs1)c1nc2c(nnn2Cc2ccccc2Cl)c(=O)[nH]1,·,83*,·,·,96*,76*
c1cc2c(cc1Nc1nc(-c3ccc4c(c3)OCO4)cs1)OCCO2,·,44,·,·,56*,-17
C[C@H]1CN([C@@H](C)CO)S(=O)(=O)c2ccc(-c3cccnc3)cc2O[C@@H]1CN(C)C(=O)C1CCC1,4,·,-10,·,·,·
C[C@@H]1CN([C@H](C)CO)C(=O)c2ccccc2-c2ccccc2CO[C@@H]1CN(C)Cc1ccccc1C(F)(F)F,3,·,23,75*,·,·
c1ccc2nc(-c3ccncc3)ccc2c1,·,-21,·,·,-17,1
CCSc1nnc(NC(=O)CSc2nnc(-c3c[nH]c4ccccc34)n2CC)s1,-8,2,4,23,8,85*
C[C@H]1CN([C@@H](C)CO)C(=O)Cc2cc(NC(=O)CCCCCC(=O)Nc3ccccc3N)ccc2O[C@H]1CN(C)S(=O)(=O)c1ccc(F)cc1,-4,·,20,19,·,·
Cc1ccc(-n2c(=O)cc(N3CC(C)OC(C)C3)[nH]c2=O)cc1 (stereo not drawn),·,2,1,2,10,-5
CC(C)NC(=O)c1cnc(N2CCN(c3ccccn3)CC2)c2ccccc12,·,-20,·,10,27,8
C[C@@H]1CN([C@@H](C)CO)C(=O)c2cccc(NC(=O)c3ccc(-c4nccs4)cc3)c2O[C@@H]1CN(C)CC1CC1,18,·,-2,·,·,·
CC(C)(C)c1ccc(C(=O)O/N=C(\N)c2ccccc2)cc1,91*,90*,76*,30,105*,57*
COC(=O)[C@]12C[C@H](CC(=O)N3CCN(C(=O)c4ccco4)CC3)C(=O)N(Cc3ccc4c(c3)OCO4)C1=C[C@H](C(C)(C)C)O[C@@H]2C,22,·,7,58,·,·
CC(=O)Nc1cccc(C(=O)/C=C/c2ccc(F)cc2)c1,7,-19,37,35,72*,0
O=C(C[C@@H]1CC[C@@H]2NC[C@H](O)COC[C@H]2O1)NCc1ccc(Oc2ccccc2)cc1,-2,·,-2,0,·,·
CC(=O)c1cccc(NS(=O)(=O)c2ccc(N/C=C/C(=O)c3ccc(F)cc3)cc2)c1,14,41,·,-9,89*,15
O=C(c1ccccc1)c1nn(-c2ccc(Cl)cc2)c(=O)cc1C(F)(F)F,·,-48,·,·,74*,64*
COc1ccc(C(=O)O/N=C(\N)c2ccccc2)cc1,79*,42,21,-3,82*,6
O=C(C[C@@H]1CC[C@@H](NC(=O)c2ccc(F)cc2)[C@H](CO)O1)NCCc1ccncc1,-9,·,-3,-3,·,·
COc1ccc2sc3c(=O)[nH]c4ccccc4c3c2c1,49,9,·,·,46,88*
CC(C)CCNC(=O)C(c1ccc(O)cc1)N(Cc1cccs1)C(=O)C1COc2ccccc2O1 (stereo not drawn),?,28,3,44,55*,5
O=C(C[C@@H]1CC[C@@H](NC(=O)C2CCOCC2)[C@H](CO)O1)NCc1ccncc1,-5,·,-5,·,·,·
SMILES,LGR2 inh,TROY NFkB inh,EWS-Fli block,PAX8 inh HTS,TWEAK-Fn14 inh,LMP1 NFkB inh
O=C(C1CCCC1)N1CC[C@@H]2[C@H](CO)Nc3ccc(C4=CCCCC4)cc3[C@@H]21,12,·,4,90*,·,·
COCCOC(=O)N1C(=O)[C@@]2(c3cc(C#Cc4ccc(OC)cc4)ccc31)[C@H](c1ccc(O)cc1)N1[C@H](c3ccccc3)[C@H](c3ccccc3)OC(=O)[C@H]1[C@@H]2C(=O)N1CCCCCCC1,·,·,-19,5,·,·
COc1cc(CN2CC3(CCN(S(=O)(=O)c4cccs4)CC3)c3c(n(C)c4cc(OC)ccc34)[C@H]2CO)cc(OC)c1,12,·,24,39,·,·
N#Cc1cc2ccncc2c2ccccc12,8,3,-34,-95,-3,14
Cc1cc(C(=O)CSc2nnc(-c3ccc4c(c3)OCO4)o2)c(C)n1-c1ccc(F)cc1,-3,13,1,16,65*,5
C[C@H](CO)N1C[C@H](C)[C@@H](CN(C)Cc2ccccc2)Oc2ccc(NC(=O)Nc3cccc4ccccc34)cc2CC1=O,8,·,56*,55,·,·
CCOc1ccc(-n2c(C)c(C(C)=O)c3cc(OC(C)=O)ccc32)cc1,33,42,-4,-15,79*,32
O=C1NC(=S)N/C1=C/c1cccc([N+](=O)[O-])c1,-7,-8,-4,-21,-5,0
CCN1[C@@H]2c3ccc(-c4cccc(F)c4)c(=O)n3C[C@H]1[C@H](CO)[C@H]2C(=O)N(C)C,12,·,-3,5,·,·
CCCNC(=O)Nc1ccc2c(c1)C(=O)N(C)C[C@@H](OC)[C@@H](C)CN(C(=O)c1ccccc1F)[C@H](C)CO2,-8,·,3,·,·,·
COc1ccc(CC(=O)Nc2cccc(-c3nnc(-c4cccc(C)c4)o3)c2)cc1OC,?,61*,·,·,89*,16
Cc1noc(C)c1NC(=O)N(C)C[C@@H]1Oc2c(NC(=O)C3CCOCC3)cccc2C(=O)N([C@@H](C)CO)C[C@H]1C,2,·,-7,-4,·,·
Cc1noc(C)c1NC(=O)Nc1ccc2c(c1)C(=O)N([C@@H](C)CO)C[C@H](C)[C@@H](CN(C)C(=O)Nc1ccc3c(c1)OCO3)OCCCC[C@H](C)O2,-2,·,-6,·,·,·
C[C@@H]1CCCCO[C@H](CN(C)C(=O)Nc2ccc(F)cc2)[C@@H](C)CN([C@@H](C)CO)C(=O)c2cc(NS(=O)(=O)c3cccs3)ccc2O1,4,·,26,-10,·,·
Cc1ccc(-c2nc3cccnc3o2)cc1NC(=O)COc1ccc(Cl)cc1C,·,-34,·,24,-54,-24
CCC(C)(C)C1CCc2[nH]nc(C(=O)NN)c2C1 (stereo not drawn),·,69*,-20,-16,45,-1
O=C(C[C@@H]1C[C@@H]2c3cc(NS(=O)(=O)c4ccc(F)cc4)ccc3O[C@@H]2[C@H](CO)O1)NCc1ccc(-c2ccccc2)cc1,11,·,-8,68*,·,·
C/C=C/c1ccc([C@H]2[C@H](CO)N(C(=O)c3cnccn3)C23CN(C(=O)CC)C3)cc1,11,·,-1,·,·,·
Cc1c(C(=O)NC2=NCCS2)oc2ccccc12,·,-14,-17,·,57*,5
COc1cccc(NC(=O)Nc2ccc3c(c2)C(=O)N(C)[C@H]2CC[C@@H](CC(=O)NCCc4ccccc4)O[C@H]2CO3)c1,3,·,2,28,·,·
COCCn1c(SCC(=O)NNC(=O)c2ccc(OC)c(OC)c2)nc2ccccc2c1=O,·,4,6,9,-2,3
COc1cccc(NC(=O)N[C@H]2C=C[C@H](CC(=O)Nc3ccccc3)O[C@@H]2CO)c1,1,·,2,5,·,·
Cc1ccc[n+](CC(=O)Nc2nc3ccccc3s2)c1,1,81*,8,-4,64*,0
CCOc1ccc(-n2c(-c3ccccc3)c[n+]3c2CCCCC3)cc1,6,31,31,86*,29,22
